# GIRK2 act = activators of human GIRK2 potassium channels | calls only for hits at 25 µM | HEK293-GIRK2 thallium flux, Thallos fluorescence, MPD | 63,000 compounds, 0.05% hits | AID 1259325, 2017 | G protein-activated inward rectifier potassium channel 2 (Homo sapiens), P48051; call rule not given here
# * marks the source's active call; other numbers are inactive results; i = inactive; + = active, no number. Many of the other results were omitted from the sample, so hits are more common in it than they were.
SMILES,GIRK2 act
CC1CC(C)CN(c2nccn3c(=O)n(CC(=O)Nc4ccc(F)c(Cl)c4)nc23)C1 (configuration not stated),i
CSc1cccc(NC(=O)C(=O)NCC2(c3ccccc3)CCOCC2)c1,i
CCC(C)NC(=O)CCn1c(=O)c2ccccc2n2c(SCC(=O)NCc3ccccc3)nnc12 (configuration not stated),i
CCOc1ccccc1C(=O)NCC1(c2ccc(F)cc2)CC1,i
CC1C(=O)N2CCCc3cc(NC(=O)C(=O)NCC(O)(c4ccccc4)C4CC4)cc1c32 (configuration not stated),+
C1CCN(c2nc(NC3CCCC3)nc3n[nH]nc23)CC1,i
COc1ccccc1-c1cc2c(=O)n(Cc3ccc(N4CCCC4=O)cc3)ccn2n1,i
Cc1noc(C)c1CN1CCN(C(=O)CC2CCCC2)CC1,i
Cc1nc(Nc2ccc(NC(=O)c3ccc(Br)o3)cc2)cc(-n2ccnc2)n1,i
C=C(C)COc1ccc2c(c1)O/C(=C\c1ccc(OC)c(OC)c1OC)C2=O,i
CCOc1ccc(-c2csc(-n3nc(C)cc3NC(=O)c3cc(=O)c4ccccc4o3)n2)cc1,i
Nc1nc(-c2ccc(F)cc2)c(-c2ccc3ncccc3n2)s1,i
COCCCNC(=O)CSc1nc(-c2cccc(F)c2)[nH]c1-c1ccccc1,+
Cc1ccc(-c2noc(-c3ccc(=O)n(CC(=O)Nc4cccc(C(F)(F)F)c4)c3)n2)cc1,i
Cc1oc(-c2cccc(Cl)c2)nc1COC(=O)c1nnn(-c2cccc(F)c2)c1C,i
CCCc1cnc2c(c1SCC(=O)c1ccc(OC)cc1)c(=O)n(C)c(=O)n2C,i
C=CCNC(=O)Nc1cccc(-c2cnc3n2CCC3)c1,i
Cc1ccccc1-n1nnc(C(=O)N2CCN(S(C)(=O)=O)CC2)c1-c1ccncc1,i
Cc1cc(=O)n(CC(=O)Nc2c(C)cccc2C)c(N2CCOCC2)n1,i
O=C(Nc1cccc(Cl)c1F)c1nnn(-c2ccccc2)c1-c1ccccn1,+

# Bioassay records as filed in PubChem BioAssay.
